From PubChem BioAssay
TROY NFkB inh: inhibitors of TROY-driven NF-kB signaling, primary screen, Q293 LMP1-TROYcd cells, NF-kB luciferase, uHTS; Q293 LMP1-TROYcd NF-kB luciferase reporter, 4 h; inhibition, % at 10 µM; 360,000 compounds, 0.98% hits;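 active = compounds whose plate-normalised and pattern-corrected inhibition of the luciferase reporter signal at the single screening dose is 50% or more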
TWEAK-Fn14 inh: inhibitors of TWEAK-Fn14 signaling, primary screen, luciferase reporter cells, uHTS. TWEAK-stimulated Fn14 reporter cells, luciferase luminescence, 8 h. inhibition, % at 10 µM. 360,000 compounds, 2% hits; in the data active = inhibition above about 50%
EBV LMP1 NFkB: EBV LMP1-driven NF-kappaB luciferase reporter inhibitors, primary screen, cell-based, luminescence, single point | LMP1-induced NF-kappaB luciferase reporter cells | AID 504558, 2011 | inhibition, % at 12.5 µM | 350,000 compounds, 0.69% hits; in the data active = inhibition above about 41%; inconclusive = no clear call, values can overlap the other calls;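 also: 0% = neutral control wells and 100% = reference inhibitor control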
HSF1 inhib: HSF1 inhibitors in luciferase reporter cells, primary screen, cell-based, NIH3T3, luminescence. NIH3T3-HGL HSE-luciferase, MG132-induced, luminescence 8 h; hits give low values. activity change, negative = inhibition, % at 7.5 µM (by protocol). 300,000 compounds, 0.77% hits;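 active = more than half of replicate wells show activity change below -50%, luminescence cut by over half; inconclusive = some wells, but at most half, below -50%; inactive = no replicate well below -50%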;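 also: luciferase reports HSF-1 transcriptional activity via heat shock element; 0% = median of DMSO wells and -100% = zero luminescence signal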
LGR2 inh: inhibitors of bursicon-induced LGR2 CRE-luciferase signal, primary screen, cell-based, HEK293, CRE-luciferase reporter, bursicon stimulation | bursicon-stimulated, 4 h | inhibition, % at 9.99 µM | 380,000 compounds, 0.35% hits | AID 720647, 2013;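 active = drop in luminescence signal, shown as inhibition above about 50% in the replicate tests, limit read from the data, passing the limit was not always enough; inconclusive = probably only some replicates passing the limit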;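 also: agonist challenge used bursicon conditioned medium at about half maximal strength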
HSF1 activator: HSF-1 activators, primary screen, NIH3T3-HGL cells, MG132 stress, luminescence, single point | 300,000 compounds, 1.7% hits | NIH3T3-HGL HSF-1 luciferase reporter, 8 h; 100% = twice DMSO control signal | AID 504408, 2011 | activation, % at 9 µM;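 active = mean replicate activation of at least 50% with a set share of replicates each reaching 50%; inconclusive = only one of those two conditions met; inactive = mean below 50% and too few replicates reaching it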;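 also: 0% = median of the neutral control wells and 100% = twice that signal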
Numbers without * were called inactive. Shown are actives, neighbours in structure and some others; about 3.6% of the full set was active somewhere.

For O=C(Nc1ccc(N2CCOCC2)cc1)c1ccncc1 the results were TROY NFkB inh -11.7, TWEAK-Fn14 inh 8.9, EBV LMP1 NFkB 3.3, HSF1 inhib -3.0 and HSF1 activator -2.0.
O=C(Cc1ccccn1)N[C@@H]1CC[C@H](CCNC(=O)c2cc(Cl)cc(Cl)c2)O[C@@H]1CO was read as LGR2 inh 3.4.
For Cc1ccc(S(=O)(=O)Nc2ccc3c(c2)CC(=O)N([C@H](C)CO)C[C@H](C)[C@@H](CN(C)Cc2ccc4c(c2)OCO4)O3)cc1 the results were LGR2 inh -29.3.
CCOC(=O)c1sc(NC(=O)c2ccccc2)cc1C was read as TROY NFkB inh -53.9, TWEAK-Fn14 inh 10.1, EBV LMP1 NFkB -27.4, HSF1 inhib 25.3 and HSF1 activator 55.4*.
COc1cccc(-c2ccc([C@H]3[C@H](CO)N4C(=O)CN(C(=O)NC(C)C)C[C@@H]34)cc2)c1 was read as LGR2 inh -4.8.
Screening CCC(=O)c1ccc(N2CCN(C(=O)c3ccc(F)cc3)CC2)c(F)c1 returned TROY NFkB inh 17.0, TWEAK-Fn14 inh -3.9, EBV LMP1 NFkB -6.9, HSF1 inhib -1.6, LGR2 inh 11.5 and HSF1 activator 5.4.
O=C(Nc1ccncc1)Nc1cccc(C(F)(F)F)c1 was read as TROY NFkB inh 10.3, TWEAK-Fn14 inh 19.9, EBV LMP1 NFkB 10.5, HSF1 inhib -3.2, LGR2 inh 5.4 and HSF1 activator -14.6.
`O=C(c1cccnc1)N1C[C@@H]2[C@H](c3ccccc31)[C@H](CO)N2C(=O)Nc1cccc(F)c1` gave LGR2 inh 12.5.
Screening CCCCN1C(=O)/C(=C/C=C2\Oc3ccccc3N2CC)SC1=S returned TROY NFkB inh 27.8, TWEAK-Fn14 inh 4.6, EBV LMP1 NFkB -1.0, HSF1 inhib 3.8, LGR2 inh 38.6 and HSF1 activator -15.0.
CC(=O)c1ccc(OCc2cc(C(=O)N(C)C(C)c3nccs3)no2)cc1 (stereo unspecified) was read as TROY NFkB inh -33.9, TWEAK-Fn14 inh -8.9, EBV LMP1 NFkB -11.1, HSF1 inhib 46.9, LGR2 inh -26.2 and HSF1 activator 84.5*.
`C[C@@H]1CCCCO[C@@H](CN(C)C(=O)Nc2ccccc2)[C@H](C)CN([C@H](C)CO)C(=O)c2cc(NS(=O)(=O)c3ccc(F)cc3)ccc2O1` gave LGR2 inh 15.6.
Cc1ccc(-c2cc(-c3ccccc3)no2)c(O)c1 was read as TROY NFkB inh 52.8*, TWEAK-Fn14 inh 75.8*, EBV LMP1 NFkB 2.8, HSF1 inhib 14.1, LGR2 inh inconclusive and HSF1 activator 6.3.
`COC(=O)C[C@](O)(CCCC(C)(C)O)C(=O)O[C@@H]1C(OC)=C[C@]23CCCN2CCc2cc4c(cc2[C@H]13)OCO4` gave HSF1 inhib -73.1* and HSF1 activator -75.9.
Screening COCCn1c(SCC(=O)NCc2ccco2)nnc1-c1c[nH]c2ccccc12 returned TROY NFkB inh -1.6, TWEAK-Fn14 inh -2.2, EBV LMP1 NFkB 72.6*, HSF1 inhib -5.5, LGR2 inh -11.0 and HSF1 activator 9.8.
`C[C@@H]1CCCCO[C@H](CN(C)Cc2ccccc2)[C@H](C)CN([C@@H](C)CO)C(=O)c2cc(NS(=O)(=O)c3ccc(F)cc3)ccc2O1` gave LGR2 inh 8.2.
For Cn1ncc2c(O/N=C(\N)c3ccc(C(C)(C)C)cc3)ncnc21 the results were TROY NFkB inh 31.8, TWEAK-Fn14 inh 99.6*, EBV LMP1 NFkB -58.8, HSF1 inhib -92.1* and HSF1 activator -92.5.
Screening CC(=O)Nc1ccc(SCC(=O)c2cc(C)n(-c3ccccc3)c2C)cc1 returned TROY NFkB inh 44.2, TWEAK-Fn14 inh 72.7*, EBV LMP1 NFkB 12.6, HSF1 inhib -67.5*, LGR2 inh 8.5 and HSF1 activator -74.5.
